PubChem BioAssay (NCI)
Compounds without any hit were thinned out: in the full panel of roughly 83,000, 20% have a hit.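 Interpretation: 100, growth as untreated; towards 0, rising growth inhibition; 0, no net growth; 0 to -100, cell death. Compounds scoring below 10 were considered active.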 Values without a mark were called inactive. Active and inactive are the calls of the source.

Tests used:
Assay in all cases: NCI-60 one-dose screen, 48 h (100 = growth as untreated, 0 = no growth, -100 = all killed)
Conditions in all cases: 10 µM unless noted
[1] = tested on: SR leukemia
[2] = tested on: RPMI-8226 leukemia
[3] = tested on: OVCAR-8 ovarian
[4] = tested on: OVCAR-5 ovarian
[5] = tested on: OVCAR-4 ovarian
[6] = tested on: SK-OV-3 ovarian
[7] = tested on: IGROV1 ovarian
[8] = tested on: OVCAR-3 ovarian
[9] = tested on: HS 578T breast
[10] = tested on: NCI/ADR-RES ovarian
[11] = tested on: T-47D breast
[12] = tested on: BT-549 breast
[13] = tested on: MDA-MB-435 melanoma
[14] = tested on: SW-620 colon
[15] = tested on: MCF7 breast
[16] = tested on: HCT-116 colon
[17] = tested on: HCC-2998 colon
[18] = tested on: KM12 colon

Compound	growth [1]	growth [2]	growth [3]	growth [4]	growth [5]	growth [6]	growth [7]	growth [8]	growth [9]	growth [10]	growth [11]	growth [12]	growth [13]	growth [14]	growth [15]	growth [16]	growth [17]	growth [18]
CCCCN1C(=O)/C(=c2\sc3n(c2=O)C2C(NN=3)N(CC)C(=O)N2CC)c2ccccc21 (centres undefined)	11%	4.61% (active)	-12.5% (active)	25.8%	37.5%	24.5%	2.64% (active)	-31.5% (active)	6.5% (active)	-9.17% (active)	20.5%	20.6%	-34% (active)	28.3%	5.32% (active)	3.15% (active)	6.49% (active)	16.1%
O=C1Nc2ccccc2/C1=C\c1nc(-c2ccccc2F)n2ccccc12	49.6%	44.6%	5.14% (active)	47.8%	-34.4% (active)	-0.955% (active)	2.99% (active)	6.22% (active)	12%	9.77% (active)	21.2%	24.5%	44.1%	26.2%	27.8%	-36.4% (active)	86.1%	34.4%
CN(C)CCNC(=O)c1cccc(-c2cnc3ccc(-c4ccc5c(c4)OCO5)nn23)c1	-2.23% (active)	75.8%	88.6%	89.3%	67.2%	61.1%	30.6%	76.9%	80.1%	85.8%	75.2%	80.7%	86%	52.8%	27.1%	5.58% (active)	77.3%	17.6%
CCOC(=O)/C=C1\S/C(=N\Nc2cc(=O)[nH]c3ccc(Cl)cc23)N(c2ccccc2)C1=O	4.23% (active)	3.83% (active)	90.1%	111%	76.2%	102%	62.9%	71.4%	99.8%	101%	66.8%	93.7%	96.3%	77.3%	34.3%	38.9%	105%	98.5%
O=C(O)c1ccc(-n2cc(/C=N/Nc3ccc(F)cc3)c(-c3cc4ccccc4oc3=O)n2)cc1	51.9%	90.4%	84.5%	82.4%	91.1%	94.1%	74%	82.4%	95.3%	77.9%	63.7%	80%	77.5%	64.5%	66.1%	56.5%	88.3%	77.7%
Cc1cccc(Cl)c1NC(=O)c1ccc2nc(NC(=O)NCCN(C)C)sc2c1	66%	94%	85.7%	85.4%	95.3%	64.2%	109%	114%	81.8%	118%	88.1%	82.1%	47%	103%	48.9%	92.1%	105%	97.1%
CCc1ccc(Oc2cn[nH]c2-c2ccc(OCCc3ccc(F)cc3)cc2O)cc1	101%	81%	101%	90.6%	89.5%	102%	97.3%	89.4%	93.1%	89.2%	34.5%	107%	91.6%	94.1%	85.3%	71.9%	98.5%	84.8%
O=C(CCc1nnc(Cn2cnc3nc[nH]c3c2=O)o1)c1nc2ncccc2[nH]1	100%	99.6%	100%	100%	99.4%	107%	102%	104%	93.2%	100%	94.5%	95.9%	99.5%	96%	97.2%	97.3%	105%	105%
O=C(CCCCC1CCSS1)Nc1ncnc2n[nH]c(-c3ccc(Oc4ccccc4)cc3)c12 (centres undefined)	32.9%	85.4%	100%	101%	108%	123%	93.5%	116%	117%	89%	73.7%	118%	-28.4% (active)	111%	43.2%	36.7%	103%	70.5%
O=C(Nc1nc2ccc(F)cc2s1)c1cccnc1Nc1ccc(Cl)cc1	29.5%	25%	47.3%	90.9%	-13.1% (active)	58%	39.9%	13.6%	39.6%	10.5%	-0.413% (active)	31.8%	29.2%	49.8%	17.7%	14.2%	31.1%	31.3%
O=C1CC(N2C(=O)/C(=C/C(Cl)=C\c3ccc([N+](=O)[O-])cc3)SC2=S)C(=O)N1c1ccc(Cl)cc1 (centres undefined)	4.86% (active)	-1.96% (active)	15.7%	40.6%	9.19% (active)	99.2%	10.2%	-35.4% (active)	21.7%	8.17% (active)	36.3%	-1.71% (active)	3.02% (active)	3.41% (active)	18.1%	8.7% (active)	-22.9% (active)	12.4%
CCCCOC(=O)OCc1cc(=O)c(O)co1	104%	106%	102%	102%	104%	105%	110%	114%	101%	108%	90.8%	110%	102%	103%	94.5%	106%	106%	104%
CC1(C)c2[nH]c3ccccc3c2C[C@]2(C)[C@H]3CC=C4[C@@H]5C[C@@](C)(C(N)=O)CC[C@]5(C)CC[C@@]4(C)[C@]3(C)CC[C@@H]12	34.3%	38.3%	50.8%	102%	32.4%	70.1%	74.4%	58.3%	91.5%	67.5%	9.07% (active)	58.7%	59.3%	61.2%	29.3%	40.9%	69.6%	58.2%
COC(=O)c1n[nH]c2ccc3nc(-c4cn[nH]c4C(F)(F)F)c4c(c3c12)CCCC4	11.9%	57.5%	34.6%	70.2%	62.5%	15.3%	19.5%	56.4%	9.88% (active)	83.7%	57%	35.5%	39.3%	28.3%	53%	22.9%	15.7%	26.8%
COc1ccc(OC)c(-c2c(C#N)c(-c3cccs3)nc3c2c(-c2ccccc2)nn3-c2ccccc2)c1	106%	106%	101%	103%	111%	93.2%	99.2%	114%	87.7%	107%	94.3%	121%	104%	93.9%	98.6%	91.7%	110%	105%
CCCCNc1ccc(C#N)c(OCCN(CC)CC)c1	93.8%	93.3%	100%	97.4%	105%	102%	105%	109%	123%	98.4%	104%	98.2%	104%	109%	93.8%	104%	108%	112%
COC(=O)CCC(=O)C(=O)OC	-26.4% [10 mM] (active)	-8.65% [10 mM] (active)	31.8% [10 mM]	23.6% [10 mM]	47.8% [10 mM]	3.77% [10 mM] (active)	9.89% [10 mM] (active)	5.88% [10 mM] (active)	25.2% [10 mM]	33.1% [10 mM]	61.3% [10 mM]	-12.2% [10 mM] (active)	29.2% [10 mM]	29.9% [10 mM]	49.8% [10 mM]	9.17% [10 mM] (active)	-38.5% [10 mM] (active)	2.17% [10 mM] (active)

Compound	growth [1]	growth [2]	growth [3]	growth [4]	growth [5]	growth [6]	growth [7]	growth [8]	growth [9]	growth [10]	growth [11]	growth [12]	growth [13]	growth [14]	growth [15]	growth [16]	growth [17]	growth [18]
CCO/C=N/C1=C(C#N)C(c2ccc(OC)cc2)c2sc3c(F)cccc3c2O1 (centres undefined)	25.5%	7.6% (active)	36.5%	63.8%	64.8%	49.6%	44.4%	8.12% (active)	4.04% (active)	16.9%	35.4%	49.8%	-42.8% (active)	22.4%	12.9%	33.8%	70.8%	25.3%
CC1=C(Nc2ccc(N3CCN(C)CC3)cc2)C(=O)c2cncnc2C1=O	26.2%	41.8%	2.2% (active)	71.7%	-98.1% (active)	111%	1.56% (active)	-34.8% (active)	126%	18.1%	-44.2% (active)	101%	-83.7% (active)	75.8%	61.9%	6.39% (active)	126%	91.2%
S=C1CCSC(=S)N1CCCN1C(=S)CCSC1=S	21%	3.38% (active)	55.3%	82.8%	83.7%	112%	85.8%	34.1%	83.2%	80.7%	35%	89.4%	59.6%	53%	20.8%	43%	96.2%	82.7%
CCN(CC)CCSc1nc(-c2ccccc2)c(C#N)c(=O)[nH]1	92.3%	119%	111%	108%	154%	90.8%	117%	116%	63.5%	58%	93.8%	94.9%	103%	94.4%	104%	105%	-6.88% (active)	118%
CCCCC(=O)c1ccco1	98.2%	85.1%	98.9%	84.7%	97.3%	89.1%	91.1%	104%	95.2%	93.3%	79.4%	102%	98.8%	97%	90.9%	91.6%	94.3%	106%
N#Cc1cnc(NCCc2ccncc2)nc1-n1cnc2ccccc21	35.4%	65.3%	54%	66.9%	74.2%	25.5%	29.1%	76.7%	72.1%	64.9%	54.5%	48.5%	69%	58.8%	64.4%	24.8%	58.5%	25.9%
N#Cc1cccc(-c2c(-c3ccc4ccccc4c3)oc3ccccc3c2=O)c1	9.67% (active)	46.2%	62.4%	53.3%	68.1%	51%	36.5%	40.2%	69%	27.2%	45.1%	34.1%	-26.8% (active)	14.6%	20.3%	12.4%	68.8%	25.9%
C=CCn1c(SCC(=O)NCc2cc(C)c(O)c(C)c2)nc2ccc(Cl)cc2c1=O	-34.1% (active)	-100% (active)	106%	88.4%	86.2%	109%	65%	101%	98.7%	97.1%	103%	113%	107%	102%	91.3%	102%	110%	104%
CN(C)C1CCN(Cc2ccc(NC(=O)c3cncc(C#Cc4cnc(N)c5ncccc45)c3)cc2C(F)(F)F)CC1	1.15% (active)	60.9%	-25.4% (active)	123%	-14.7% (active)	103%	112%	97.9%	44.9%	-63.9% (active)	93.7%	104%	-2.09% (active)	68.1%	73.6%	86.7%	99.6%	9.65% (active)
CN(C)CCNc1nc2c3cc(Cl)ccc3nn2c2ccccc12	16.9%	50.8%	36.1%	65.7%	55.6%	57.4%	39.2%	57.8%	68.8%	36.5%	86.6%	73%	65.3%	23.7%	35.3%	22.9%	56.3%	39.5%
CC1=NN(c2nc(SCC(=O)Nc3nc4ccc(C)cc4s3)nc(-c3ccccc3)c2C#N)C(=O)C1	87.2%	110%	102%	92.6%	101%	106%	83.5%	108%	90.5%	100%	91.3%	95.5%	103%	102%	96.8%	101%	104%	101%
c1cc2[nH]ncc2cc1-c1nc2ccc3[nH]ncc3c2c2c1CCCC2	-13.7% (active)	19.8%	17.4%	32.5%	39.9%	-25.1% (active)	8.59% (active)	28%	6.02% (active)	26.6%	4.77% (active)	12%	2.02% (active)	9.28% (active)	21.7%	0.11% (active)	13.8%	13.2%
CCCCCCCCCCCCCCCCCCOc1ccccc1CC(=O)OCC[N+]1(C)CCCC1	17.8%	21.6%	11.9%	37.3%	27.9%	94.1%	-58% (active)	22.3%	30.3%	82.3%	62%	67%	23.4%	21.4%	32.3%	29.2%	3.99% (active)	13.3%
CCn1cc(C(=O)N/N=C/c2cccs2)c(=O)c2cc(F)c(N3CCNC(C)C3)c(F)c21 (centres undefined)	-4.21% (active)	-36.6% (active)	43.8%	67.2%	76.2%	90.3%	67%	68.7%	86%	67.9%	77.8%	61.6%	92.2%	-16.8% (active)	-77.4% (active)	94.5%	28.6%	83.5%
COC(=O)/C(CCC=C(C)C)=C1\[C@@H](OC(C)=O)C[C@@]2(C)[C@H]1C[C@@H](O)[C@H]1[C@@]3(C)CC[C@H](NCCN)[C@@H](C)[C@@H]3CC[C@@]12C	-17.8% (active)	70%	86.3%	104%	90.2%	93.6%	86.6%	83.8%	77.9%	93.4%	83.2%	84.8%	93.6%	85.4%	72.3%	36.8%	91.3%	88.9%
CCOC(=O)c1cc(-c2ccc([N+](=O)[O-])cc2)n(-c2ccc(C(=O)O)c(O)c2)c1C	67.1%	-3.07% (active)	38.6%	114%	52%	95.6%	-11.3% (active)	79.6%	67.8%	57.5%	38.2%	95.7%	50.6%	93.2%	53.9%	49.4%	98.9%	86.8%
